The values below come from PubChem BioAssay AID624298 (National Center for Advancing Translational Sciences (NCATS), 2012).

Records with an inconclusive call do not appear. The source made the active and inactive calls. Calls follow the shape of the dose curve; as a rule, active = well fitted activation curve with a large enough effect; inconclusive = small, poorly fitted or top-dose-only effect; inactive = no such curve, though single readings can be large or run the other way.
Potency is read from the fitted curve at half-maximal effect.

The nature of this assay: Activators of T cell receptors: Hit Validation. As to activation: 0% is about no effect. Conditions: primary human leukocytes, cytokine release by HTRF, 48 h, TCR-stimulated with anti-CD3 beads; series mostly up to 46.1 µM; activation: at the top concentration. In short, it runs like this:
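Primary human leukocytes incubated 48 hr with anti-CD3 beads plus compound, without co-stimulation. Secreted IL-2 quantified by HTRF (europium cryptate donor, d2 acceptor, 665 nm emission).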
Take `CC(=O)Nc1nnc(S(N)(=O)=O)s1`: the “activation” value is 0.127% (inactive). Consider `COc1ccc(C(=O)c2sc3nc(C)cc(-c4cccs4)c3c2N)cc1OC`, for which the “activation” value was 9.06% (inactive).

Take `c1ccc(Sc2ccccn2)cc1`: the “activation” value is -4.69% (inactive). The same measure, in the same setting: next, `O=C(Nc1nnc(-c2ccccc2)s1)c1cccc(S(=O)(=O)N2CCOCC2)c1`: 8.4% (inactive); `O=C(CCCN=C1NS(=O)(=O)c2ccccc21)Nc1ccc(Cl)cc1`: 5.26% (inactive). In the case of `CN(C)c1ccc(C=c2c3ccccc3n3c2c2ccccc2[n+]3C)cc1`, the Potency was 560 nM (active). Turning to `CC(C)NS(=O)(=O)c1ccc(NC(=O)C(C)OC(=O)C2CCC2)cc1` (stereo unspecified), the “activation” value is 3.75% (inactive).

Turning to `COc1ccc(-n2c(=O)c(CCC(=O)NCCc3ccccc3F)nc3ccccc32)cc1`, the “activation” value is 11.5% (inactive). The same measure, in the same setting: next, `Cc1ccc(C(CC(=O)O)Nc2nc(N3CCOCC3)nc(N3CCOCC3)n2)cc1` (stereo unspecified): 9.58% (inactive); `CC(C)N1C(=O)C(=O)N(CC(=O)N2CCc3ccccc32)C1=O`: 9.24% (inactive); `CCN(C(=O)CSc1nnc(C2CC2)n1-c1ccccc1)C1CCS(=O)(=O)C1` (stereo unspecified): -6.94% (inactive).
